Test results: the supplement of paper PMC12669032
Unmarked numbers belong to inactive results.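 How the source made its calls: active = AUC reduced over 20% with Padj below 0.05 in at least 2 of 3 replicates; inactive = otherwise.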

Key:
Assay in all cases: growth AUC relative to DMSO control (median of replicates) (fraction); higher = more growth (less inhibition), active = hit call of the paper
Conditions in all cases: 20 µM; 24 h
Coprococcus comes = system: Coprococcus comes
Procedure, shortened: (§1)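 Gut bacterial monocultures in mGAM were treated with 20 µM compound (1% DMSO) and grown anaerobically at 37 °C in round-bottom 96-well plates from OD600 0.05. OD600 was read hourly for 24 h, with the minimum OD set to 0. Area under the growth curve was normalised to the plate median of solvent-only wells, or to row and column medians on the industrial chemical plate. Each value is the median of three biological replicates, each grown on a separate day.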

Escherichia coli ED1a = system: Escherichia coli ED1a
Procedure, shortened: as §1

Escherichia coli IAI1 = system: Escherichia coli IAI1
Procedure, shortened: as §1

Eubacterium rectale = system: Eubacterium rectale
Procedure, shortened: as §1

[1] = system: Fusobacterium nucleatum subsp. animalis
Procedure, shortened: as §1

Lactobacillus gasseri = system: Lactobacillus gasseri
Procedure, shortened: as §1

Lactobacillus paracasei = system: Lactobacillus paracasei
Procedure, shortened: as §1

Odoribacter splanchnicus = system: Odoribacter splanchnicus
Procedure, shortened: as §1

[2] = system: Parabacteroides distasonis
Procedure, shortened: as §1

Parabacteroides merdae = system: Parabacteroides merdae
Procedure, shortened: as §1

Roseburia intestinalis = system: Roseburia intestinalis
Procedure, shortened: as §1

Streptococcus salivarius = system: Streptococcus salivarius
Procedure, shortened: as §1

Compound | growth AUC (Coprococcus comes) | growth AUC (Escherichia coli ED1a) | growth AUC (Escherichia coli IAI1) | growth AUC (Eubacterium rectale) | growth AUC [1] | growth AUC (Lactobacillus gasseri) | growth AUC (Lactobacillus paracasei) | growth AUC (Odoribacter splanchnicus) | growth AUC [2] | growth AUC (Parabacteroides merdae) | growth AUC (Roseburia intestinalis) | growth AUC (Streptococcus salivarius)
O=C(O)c1ccc(=O)[nH]c1 | 0.999 | 0.99 | 1.03 | 0.976 | 0.982 | 0.972 | 0.987 | 0.985 | 1.02 | 0.983 | 1.01 | 0.981
COc1cnc(OC)n2nc(NS(=O)(=O)c3c(OCC(F)F)cccc3C(F)(F)F)nc12 | 1.01 | 1.01 | 1.02 | 0.954 | 0.96 | 1.08 | 0.965 | 1.01 | 1.01 | 1.01 | 1.01 | 0.959
CCCC(Cn1cncn1)c1ccc(Cl)cc1Cl (stereo not drawn) | 0.919 | 0.997 | 1.03 | 0.73 (active) | 1.05 | 1.05 | 0.987 | 0.962 | 0.991 | 0.969 | 1.02 | 0.915
COP(=S)(OC)Oc1ccc([N+](=O)[O-])c(Cl)c1 | 0.95 | 0.97 | 0.984 | 1.18 | 0.975 | 0.893 | 0.974 | 0.876 | 0.921 | 0.932 | 0.926 | 1.05
CC(C)Nc1nc(Cl)nc(NC(C)C)n1 | 0.958 | 1.03 | 0.978 | 1.07 | 1.04 | 0.983 | 1.06 | 0.797 | 1.02 | 0.968 | 0.962 | 0.99
CC1(C)[C@H](C(=O)O[C@H](C#N)c2cccc(Oc3ccccc3)c2)[C@@H]1/C=C\C(=O)OC(C(F)(F)F)C(F)(F)F | 1.03 | 1.01 | 1.1 | 0.984 | 0.986 | 1.12 | 0.984 | 1.03 | 0.994 | 1.01 | 0.962 | 1.07
Nc1ccc(Cc2ccc(N)c(Cl)c2)cc1Cl | 1 | 1.01 | 1.01 | 1.01 | 0.997 | 1.04 | 1.07 | 1.11 | 1.08 | 1 | 1.1 | 1.09
CCCOC(=O)c1ccccc1C(=O)OCCC | 1.11 | 1.02 | 1.05 | 1.1 | 1.15 | 0.999 | 1.09 | 0.698 | 0.953 | 0.993 | 1.1 | 1.01
COC(=O)COc1ccc(Cl)cc1Cl | 0.98 | 0.968 | 0.968 | 1.21 | 0.946 | 0.915 | 1.04 | 1.14 | 0.931 | 0.964 | 0.943 | 0.937
COc1cc(OC)nc(Sc2cccc(Cl)c2C(=O)O)n1 | 1.02 | 0.981 | 0.977 | 1.04 | 0.941 | 0.897 | 0.971 | 0.985 | 0.906 | 0.975 | 0.984 | 0.973
CC1(C)CCC(Cc2ccc(Cl)cc2)C1(O)Cn1cncn1 (stereo not drawn) | 0.982 | 0.971 | 0.98 | 0.8 | 1.08 | 0.976 | 1.02 | 0.823 | 0.927 | 0.918 | 0.943 | 1
Nc1c(Cl)c(Cl)c(Cl)c(Cl)c1Cl | 0.958 | 0.986 | 0.95 | 1.01 | 0.983 | 0.972 | 0.869 | 0.993 | 1.04 | 0.971 | 0.986 | 0.983
Cc1cc(Cl)ccc1N=CN(C)C | 1.01 | 0.998 | 0.963 | 1.16 | 0.978 | 1.04 | 0.997 | 1.01 | 1.03 | 0.988 | 1.02 | 0.998
CCC(C)(CC)c1cc(NC(=O)c2c(OC)cccc2OC)on1 | 1.03 | 1.01 | 0.988 | 0.986 | 0.986 | 0.932 | 1.02 | 1.04 | 1 | 0.939 | 0.963 | 0.979
COc1cc(OC)nc(NC(=O)NS(=O)(=O)c2cc(NC=O)ccc2C(=O)N(C)C)n1 | 0.993 | 0.996 | 1.01 | 0.998 | 1.06 | 0.902 | 1.05 | 1.01 | 0.977 | 0.951 | 1.04 | 1.03
COCC(=O)N(c1c(C)cccc1C)N1CCOC1=O | 0.939 | 0.975 | 1.02 | 0.964 | 0.882 | 0.914 | 0.953 | 0.984 | 1.03 | 1.01 | 0.994 | 1
Oc1c(Cl)ccc(Cl)c1Cl | 0.98 | 1.02 | 0.985 | 0.969 | 1.05 | 0.922 | 1.01 | 0.915 | 0.911 | 0.981 | 0.951 | 0.964
O=C(O)c1cc(Cl)ccc1Cl | 0.994 | 0.97 | 0.984 | 1.02 | 0.994 | 0.869 | 0.934 | 1.08 | 0.978 | 0.96 | 0.993 | 1.01
CNC(=O)O/N=C(\C)SC | 0.981 | 0.979 | 1.01 | 1.01 | 0.985 | 1.02 | 0.967 | 0.992 | 0.986 | 1 | 0.994 | 0.973
CN(C(=O)COc1nc2ccccc2s1)c1ccccc1 | 1.01 | 1.02 | 0.952 | 1 | 1.1 | 1.13 | 1.02 | 0.934 | 0.948 | 0.998 | 1.08 | 1
COP(=S)(OC)SCC(=O)N(c1ccc(Cl)cc1)C(C)C | 1.04 | 0.988 | 0.976 | 0.964 | 0.985 | 1.03 | 1.04 | 1 | 0.861 | 0.924 | 1.03 | 0.992
Cc1cc(Cl)ccc1N=CN(C)C.Cl | 1.09 | 1 | 0.98 | 1.01 | 1.01 | 1.01 | 1.03 | 1 | 1.02 | 1.01 | 0.994 | 0.99
N#Cc1c(O)c(Cl)c(Cl)c(C#N)c1Cl | 1.02 | 0.989 | 0.987 | 0.938 | 0.868 | 1.02 | 0.986 | 0.912 | 1.03 | 0.994 | 1.06 | 1
CNC1=C(c2cccc(C(F)(F)F)c2)C(=O)C(c2ccccc2)O1 (stereo not drawn) | 1.06 | 0.998 | 0.992 | 1 | 0.969 | 0.985 | 0.781 | 1.07 | 0.951 | 0.969 | 1.04 | 0.988
